# Bioassay records from PubChem BioAssay.
# Pf growth 48h: Primary qHTS for delayed death inhibitors of the malarial parasite plastid, 48 hour incubation. Potency, µM (highest dose often 28.7 µM), for the others: at the top dose activity change, negative = inhibition, most hits filed as inhibitors. P. falciparum luciferase growth in erythrocytes, 48 h. hit rate 5.9% among 310,000; note: % is set by controls: 0 for no effect and ±100 for the full control effect
#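 Compounds are pin-transferred into medium, infected erythrocytes (2% hematocrit, 0.1% parasitemia final) are added, and plates sit one parasite generation at 37 C in 5% CO2. Detection reagent is then added and luminescence measured.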
# SARS PLpro yeast: qHTS of Yeast-based Assay for SARS-CoV PLP; S. cerevisiae expressing SARS-CoV PLpro, growth rescue; Potency, µM (highest dose often 32.9 µM), for inactives: at the top dose activity, positive = growth rescue, actives largely listed as activators; hit rate 0.19% among 330,000; calls by dose curve; note: 0% is about no effect; nearly all actives have a fitted effect of over 55% in size
# AmpC no deterg: qHTS Inhibitors of AmpC Beta-Lactamase (assay without detergent); P00811; Potency, µM (doses to about 57.1 µM), for inactives: top-dose activity change, negative = inhibition, hits mostly inhibitors; hit rate 0.52% among 330,000; AmpC nitrocefin hydrolysis, absorbance 480 nm, 0.0001% Triton;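 note: plate controls were no compound for no effect and no enzyme for full effect; nearly all actives have a fitted effect of over 20% in size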
# Target sequence (P00811 whole entry, looked up): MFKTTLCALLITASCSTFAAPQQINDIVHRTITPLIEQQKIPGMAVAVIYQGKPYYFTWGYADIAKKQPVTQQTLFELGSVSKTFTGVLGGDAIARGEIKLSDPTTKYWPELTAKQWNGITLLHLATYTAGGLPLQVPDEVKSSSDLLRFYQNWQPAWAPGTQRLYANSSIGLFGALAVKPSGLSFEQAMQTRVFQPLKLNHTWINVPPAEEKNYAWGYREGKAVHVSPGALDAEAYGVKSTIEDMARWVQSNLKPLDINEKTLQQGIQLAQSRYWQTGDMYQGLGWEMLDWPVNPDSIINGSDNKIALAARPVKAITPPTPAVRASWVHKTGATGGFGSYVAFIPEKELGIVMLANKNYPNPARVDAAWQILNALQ
#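 20 mM phosphate pH 7.0 + 0.01% (detergent screen) or 0.0001% Triton X-100; 5.3 nM AmpC reagent; cpd preinc 15 min RT; nitrocefin (800 uM stock) to start; A480 q20 s × 4 min; Activity was normalised to no-enzyme and no-compound control wells.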
# Sm TGR inh: qHTS Assay for the Inhibitors of Schistosoma Mansoni Peroxiredoxins; hit rate 3% among 360,000; Potency, µM (series often up to 114 µM), for the others: at the top dose activity change, negative = inhibition, most hits filed as inhibitors; AID 485364, 2010; Schistosoma mansoni thioredoxin glutathione reductase (TGR), Q962Y6; purified TGR, DTNB reduction, TNB absorbance 405 nm; note: % is set by controls: 0 for no effect and ±100 for the full control effect; nearly all actives have a fitted effect of over 60% in size
#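 First, TGR (20 nM dispensed) and NADPH were mixed with compound. Second, a 15 min room-temperature incubation followed. Third, further NADPH and then DTNB were added to start the reaction. Finally, TNB absorbance was monitored kinetically.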
# AmpC detergent: qHTS Inhibitors of AmpC Beta-Lactamase (assay with detergent) | P00811 | AmpC hydrolysis of nitrocefin, absorbance 480 nm, 0.01% Triton | Potency, µM (titrated, usually from 114 µM), for inactives: top-dose activity change, negative = inhibition, actives largely listed as inhibitors | hit rate 0.041% among 370,000;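 note: 0% = no-compound wells and -100% = no-enzyme wells; nearly all actives have a fitted effect of over 25% in size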
#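 20 mM phosphate pH 7.0 + 0.01% (detergent screen) or 0.0001% Triton X-100; 5.3 nM AmpC reagent; cpd preinc 15 min RT; nitrocefin (800 uM stock) to start; A480 q20 s × 4 min; Activity was normalised to no-enzyme and no-compound control wells.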
# Pf growth 96h: Primary qHTS for delayed death inhibitors of the malarial parasite plastid, 96 hour incubation | P. falciparum luciferase reporter growth, 96 h | Potency, µM (doses to about 28.7 µM), for inactives: at the highest dose activity change, negative = inhibition, actives largely listed as inhibitors | hit rate 6.9% among 320,000 | AID 504834, 2011; note: % is set by controls: 0 for no effect and ±100 for the full control effect
#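 Two-generation exposure (96 h) targets delayed-death phenotype. Reporter parasites carrying integrated firefly luciferase, in red cells at 2% hematocrit and 0.05% parasitemia final, kept at 37 C, 5% CO2; luminescence loss indicates inhibition.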
# Starred values were filed as active, the others as inactive; ? = inconclusive; nt = no result given. An excerpt weighted towards active compounds, which were near 12% of everything screened. Unless noted, calls come from the whole dose curve; as a rule, active = well fitted curve in the direction sought with a large enough effect; inconclusive = small, poorly fitted or top-dose-only effect, or another doubt; inactive = no such curve, though single readings can be large; an effect the other way counts as inactive or inconclusive. Potency is the fitted concentration of half-maximal effect.
SMILES,Pf growth 48h,SARS PLpro yeast,AmpC no deterg,Sm TGR inh,AmpC detergent,Pf growth 96h
COc1ccc(C)cc1Nc1nc(-c2c[nH]c3ccccc23)cs1,?,-14%,-19%,-14%,-10%,2.1µM*
CCOc1ccc(S(=O)(=O)N2CCCC(C(=O)NCc3ccccc3)C2)cc1 (stereo unspecified),13%,3%,1%,4%,-4%,37%
C=CCN(C(=O)C1CSC2(C)CCC(=O)N12)c1nc(-c2ccccc2)cs1 (stereo unspecified),12µM*,-19%,?,2%,?,?
Cc1nc2ccc(C(=O)OCc3nnc(-c4ccccc4)o3)cc2nc1C,15%,-10%,102%,-17%,0%,13µM*
COc1ccccc1N1CCN(C2CC(=O)N(c3ccccc3)C2=O)CC1 (stereo unspecified),?,-21%,62%,?,-15%,?
CCOC(=O)COn1c(=O)c(-c2ccccc2)[n+]([O-])c2ccccc21,nt,2%,-5%,-18%,-8%,6%
Cc1nc(NC(=O)c2ccccc2)sc1Cc1ccc2c(c1)OCO2,0%,9%,-35%,-8%,1%,-85%
COc1cccc(-c2nnn(C/C(N)=N/O)n2)c1,58%,-5%,-4%,7%,-7%,2.3µM*
COc1ccccc1N1CCN(S(=O)(=O)c2ccc(-n3cnnn3)c(C)c2)CC1,-4%,7%,32%,5%,-2%,1.7µM*
COc1cccc(CN(C)CC(=O)Nc2cc(S(=O)(=O)N3CCCC3)ccc2Cl)c1OC,12µM*,3%,61%,3%,-5%,?
Cc1ccc(S(=O)(=O)Nc2ccc(C(=O)N3CCN(c4ccccc4O)CC3)cc2)cc1[N+](=O)[O-],15µM*,-28%,-26%,-34%,?,-84%
O=c1oc2ccccc2c(Nc2cccc3cccnc23)c1[N+](=O)[O-],5%,1%,-17%,nt,3%,-9%
CC(C)CN1C(=O)c2ccc(C(=O)Nc3ccc(OCC(=O)O)cc3)cc2C1=O,7%,1%,-22%,16%,-12%,56%
O=S(=O)(NCC(c1cccnc1)N1CCN(Cc2ccccc2)CC1)c1cc(F)ccc1F (stereo unspecified),?,-3%,86%,-22%,5%,10µM*
COc1ccccc1CNC(=O)C(=O)NCC(c1cccnc1)N1CCN(c2ccccc2)CC1 (stereo unspecified),nt,nt,nt,1%,-2%,nt
O=C(Nc1ncccn1)c1cc(-c2cccc(Br)c2)nc2ccccc12,?,-43%,90%,9%,0%,1.7µM*
CC(C)Cn1c(C(C)NC(=O)Cc2ccccc2)nc2ccccc21 (stereo unspecified),-10%,0%,1.6µM*,-5%,?,-13%
CCC(=O)N(CCC1(C(C)C)CCOC(C)(C)C1)C(C)c1cccs1 (stereo unspecified),?,0%,114%,3%,4%,?
COc1ccc(C2=CC(c3ccc(OC)c(OC)c3)n3nnnc3N2)c(OC)c1 (stereo unspecified),?,2%,48%,40µM*,?,?
CCOC(=O)c1ccccc1NC(=O)COC(=O)CSC(C)C(=O)Nc1cc(C)on1 (stereo unspecified),-3%,0%,-19%,0%,3%,2%
